# According to the supplement of paper PMC8728848:
# The entries come from a sample that favours the strongest signals as a whole.
# Tests used:
# Assay in all cases: glycan array binding signal (z-score within array); higher = stronger binding
# Details in all cases: glycan notation: IUPAC condensed, linker removed
# [1] = biological target: GlcNAc(a1-4)Gal(b1-4)GlcNAc(b1-3)Gal(b1-4)[Fuc(a1-3)]GlcNAc(b1-3)Gal(b1-4)[Fuc(a1-3)]GlcNAc
# Method in brief: (§1)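 Glycan array binding is given as a within-array Z-score, which can be read as non-binding when negative. The arrays, 3228 of them, came from the Consortium for Functional Glycomics database and were retained only where the protein sequence was available. Z-scores were averaged across arrays of the same protein sequence at different concentrations or buffers and across linkers.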
# [2] = biological target: GlcNAc(b1-2)[GlcNAc(b1-4)]Man(a1-3)[GlcNAc(b1-2)Man(a1-6)]Man(b1-4)GlcNAc(b1-4)GlcNAc
# Method in brief: as §1
# [3] = biological target: GlcNAc(b1-2)[GlcNAc(b1-4)]Man(a1-3)[GlcNAc(b1-4)][GlcNAc(b1-2)Man(a1-6)]Man(b1-4)GlcNAc(b1-4)GlcNAc
# Method in brief: as §1
# [4] = biological target: GlcNAc(b1-3)Gal(b1-4)GlcNAc(b1-3)Gal(b1-4)GlcNAc(b1-2)Man(a1-3)[GlcNAc(b1-3)Gal(b1-4)GlcNAc(b1-3)Gal(b1-4)GlcNAc(b1-2)Man(a1-6)]Man(b1-4)GlcNAc(b1-4)GlcNAc
# Method in brief: as §1
# [5] = biological target: GlcNAc(b1-3)Gal(b1-4)GlcNAc(b1-3)Gal(b1-4)GlcNAc(b1-3)Gal(b1-4)GlcNAc(b1-2)Man(a1-3)[GlcNAc(b1-3)Gal(b1-4)GlcNAc(b1-3)Gal(b1-4)GlcNAc(b1-3)Gal(b1-4)GlcNAc(b1-2)Man(a1-6)]Man(b1-4)GlcNAc(b1-4)GlcNAc
# Method in brief: as §1
# [6] = biological target: GlcNAc(b1-3)[GlcNAc(b1-4)][GlcNAc(b1-6)]GlcNAc
# Method in brief: as §1
# Kdn(a2-6)Gal(b1-4)GlcNAc = biological target: Kdn(a2-6)Gal(b1-4)GlcNAc
# Method in brief: as §1
# [7] = biological target: Man(a1-2)Man(a1-3)[Man(a1-2)Man(a1-6)]Man
# Method in brief: as §1
# [8] = biological target: Man(a1-2)Man(a1-3)[Man(a1-2)Man(a1-6)]Man(a1-6)[Man(a1-2)Man(a1-2)Man(a1-3)]Man
# Method in brief: as §1
# Man(a1-3)[Man(a1-6)]Man = biological target: Man(a1-3)[Man(a1-6)]Man
# Method in brief: as §1
# [9] = biological target: Neu5Ac(a2-3)Gal(b1-3)GlcNAc(b1-2)[Neu5Ac(a2-3)Gal(b1-3)GlcNAc(b1-4)]Man(a1-6)[Neu5Ac(a2-3)Gal(b1-3)GlcNAc(b1-2)Man(a1-3)]Man(b1-4)GlcNAc(b1-4)GlcNAc
# Method in brief: as §1
# [10] = biological target: Neu5Ac(a2-3)Gal(b1-3)GlcNAc(b1-3)Gal(b1-3)GlcNAc
# Method in brief: as §1
# [11] = biological target: Neu5Ac(a2-3)Gal(b1-4)GlcNAc(b1-2)Man(a1-3)[GlcNAc(b1-4)][Neu5Ac(a2-3)Gal(b1-4)GlcNAc(b1-2)Man(a1-6)]Man(b1-4)GlcNAc(b1-4)GlcNAc
# Method in brief: as §1
# [12] = biological target: Neu5Ac(a2-3)Gal(b1-4)GlcNAc(b1-2)Man(a1-3)[Neu5Ac(a2-6)Gal(b1-4)GlcNAc(b1-2)Man(a1-6)]Man(b1-4)GlcNAc(b1-4)GlcNAc
# Method in brief: as §1
# [13] = biological target: Neu5Ac(a2-3)Gal(b1-4)GlcNAc(b1-3)Gal(b1-4)GlcNAc(b1-3)[Neu5Ac(a2-3)Gal(b1-4)GlcNAc(b1-3)Gal(b1-4)GlcNAc(b1-6)]GalNAc
# Method in brief: as §1
# [14] = biological target: Neu5Ac(a2-3)Gal(b1-4)[Fuc(a1-3)]GlcNAc(b1-3)GalNAc
# Method in brief: as §1
# [15] = biological target: Neu5Ac(a2-3)Gal6S(b1-4)[Fuc(a1-3)]GlcNAc
# Method in brief: as §1
# [16] = biological target: Neu5Ac(a2-6)Gal(b1-4)GlcNAc
# Method in brief: as §1
# [17] = biological target: Neu5Ac(a2-6)Gal(b1-4)GlcNAc(b1-2)Man(a1-3)[Gal(b1-4)GlcNAc(b1-2)Man(a1-6)]Man(b1-4)GlcNAc(b1-4)GlcNAc
# Method in brief: as §1
# [18] = biological target: Neu5Ac(a2-6)Gal(b1-4)GlcNAc(b1-2)Man(a1-3)[GlcNAc(b1-2)Man(a1-6)]Man(b1-4)GlcNAc(b1-4)GlcNAc
# Method in brief: as §1
# [19] = biological target: Neu5Ac(a2-6)Gal(b1-4)GlcNAc(b1-2)Man(a1-3)[Neu5Ac(a2-3)Gal(b1-4)GlcNAc(b1-2)Man(a1-6)]Man(b1-4)GlcNAc(b1-4)GlcNAc
# Method in brief: as §1
# [20] = biological target: Neu5Ac(a2-6)Gal(b1-4)GlcNAc(b1-6)GalNAc
# Method in brief: as §1
# [21] = biological target: Neu5Ac(a2-8)Neu5Ac(a2-3)Gal(b1-3)GalNAc(b1-4)[Neu5Ac(a2-8)Neu5Ac(a2-3)]Gal(b1-4)Glc
# Method in brief: as §1
# [22] = biological target: Neu5Ac(a2-8)Neu5Ac(a2-8)Neu5Ac(a2-3)[Gal(b1-3)GalNAc(b1-4)]Gal(b1-4)Glc
# Method in brief: as §1
# [23] = biological target: Neu5Ac(b2-6)Gal(b1-4)GlcNAc
# Method in brief: as §1
# [24] = biological target: Neu5Gc(a2-3)Gal(b1-3)[Fuc(a1-4)]GlcNAc
# Method in brief: as §1
binder,measurement,setting,value
Clec39 (Caenorhabditis elegans) (protein) MTSFYDNSSSSSKPVPLKTSRAQKIQILIFDNWKLILYGAISTLILVLAIMFSTLFFALPAANCDENSEPTKYYTTNAEITTTITTTNQKTTSTASSHLTTISSSATQIYSESSSSSTSQSTFTQSPPEISTTTIAPSDFSCQHGFTLVNNKCWKLVTSNQARPDADKICNGYGGATLFSIKSEQDNRAMIHFVKGQDIDFLWSGLLCSAGEPISCIWDIENGSTANYSNFADGFPNIVYGNCVYFITSGDEAGQWGNEQCGQVMNFVCELPATFQGKDGCKNNYEKSCYLRFDLNLTVPQAQNFCLEKCANLVSIHSANEVRFIMTIYDFIGEILIGALAPAQDFIYWLDGTPANYNNLKFFYNSTCVHMTVAPGMQNVGKWFTRFCTETGKFLCKRSIKNSCT,glycan array binding signal (z-score),[1],3.59
same,glycan array binding signal (z-score),[2],0.095
same,glycan array binding signal (z-score),[3],0.673
same,glycan array binding signal (z-score),[4],0.778
same,glycan array binding signal (z-score),[5],-0.221
same,glycan array binding signal (z-score),[6],0.102
same,glycan array binding signal (z-score),Kdn(a2-6)Gal(b1-4)GlcNAc,0.204
same,glycan array binding signal (z-score),[7],-0.005
same,glycan array binding signal (z-score),[8],0.088
same,glycan array binding signal (z-score),Man(a1-3)[Man(a1-6)]Man,0.047
same,glycan array binding signal (z-score),[9],0.47
same,glycan array binding signal (z-score),[10],-0.142
same,glycan array binding signal (z-score),[11],1.43
same,glycan array binding signal (z-score),[12],2.22
same,glycan array binding signal (z-score),[13],-0.101
same,glycan array binding signal (z-score),[14],4.34
same,glycan array binding signal (z-score),[15],-1.24
same,glycan array binding signal (z-score),[16],-1.22
same,glycan array binding signal (z-score),[17],0.815
same,glycan array binding signal (z-score),[18],0.613
same,glycan array binding signal (z-score),[19],-0.493
same,glycan array binding signal (z-score),[20],-0.055
same,glycan array binding signal (z-score),[21],1.4
same,glycan array binding signal (z-score),[22],0.076
same,glycan array binding signal (z-score),[23],-0.632
same,glycan array binding signal (z-score),[24],1.01
